The nature of assay [1]: yeast TOR pathway RPL19A-GFP modulators, primary screen, cell-based, S. cerevisiae, multiplex flow cytometry (AID 1862; in the data active = percent of DMSO control GFP below about 86%;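 note: lower values mimic rapamycin by blocking the RPL19A rise seen in DMSO cells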). Conditions: S. cerevisiae RPL19A-GFP strain, flow cytometry fluorescence, 3 h; at 10 µM; stronger effect = lower value.
Assay [2] is described as follows: modulators of MEP2-GFP levels in yeast, primary screen, S. cerevisiae, multiplex flow cytometry (AID 1867;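 active = GFP response, as percent of the DMSO control, above the screen-wide mean plus 3 SD, about 139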;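 note: median GFP channel fluorescence of barcode-gated MEP2-GFP cells measured by flow cytometry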). Conditions: S. cerevisiae MEP2-GFP strain, 3 h, at 10 µM, stronger effect = higher value, 100% means same as DMSO wells. On the technique in general: A flow cytometer gives signals particle by particle.
A short description of assay [3]: modulators of CIT2-GFP expression in yeast, primary screen, S. cerevisiae, GFP fusion, multiplex flow cytometry (AID 1870;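 active = percent response above a set limit, the screen-wide mean plus 3 SD, cut at about 130% in these data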;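 note: barcoded CIT2-GFP strain pooled with four other GFP strains with rapamycin as positive control; median GFP fluorescence per well over plate mean of DMSO wells so 100% = DMSO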). The conditions noted are these: 3 h, at 10 µM, stronger effect = higher value.
The nature of assay [4]: modulators of LAP4-GFP expression in yeast, primary screen, S. cerevisiae, multiplex flow cytometry (AID 1873;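 active = GFP signal, as percent of the solvent control, above the screen mean plus 3 SD, about 149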). Conditions: 3 h, at 10 µM, stronger effect = higher value.
Assay [5] can be described thus: modulators of AGP1-GFP expression in yeast TOR pathway, primary screen, cell-based, multiplex flow cytometry, S. cerevisiae (AID 1887;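 active = GFP signal above the screen-wide mean plus 3 SD, that is over about 124.5% of the solvent control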;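 note: AGP1-GFP fusion strain of S. cerevisiae within a five-strain barcoded multiplex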). Conditions: 3 h, at 10 µM, stronger effect = higher value.
Assay [6] can be described thus: inhibitors of CD8+ T cell-vesicle binding, pilot screen, LFA-1/ICAM-1 modulator project, MLPCN validation set, flow cytometry (AID 2523;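 active = response below a set limit, under 55% cells CD8-positive and vesicle-bound, and CD8 cells' 90th-percentile brightness under 279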;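 for vesicle binding response: mean PE anti-B7-1 fluorescence of CD8+ cells relative to row control; 100% = QL9-loaded vesicles with DMSO vehicle in the same plate row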). Conditions: 2C mouse CD8+ T cells, at 7 µM, stronger effect = lower value; double positive events: measured here: CD8+/vesicle+ event percentage.
Assay [7] concerns the target Integrin beta-1 (Homo sapiens) + Integrin alpha-4 (Homo sapiens) (UniProt P13612+P05556). Description: inhibition of HUTS-21 binding to VLA-4, pilot screen, VLA-4 allosteric modulator project, U937 cells, HUTS-21 mAb, flow cytometry, validation set (AID 2674;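 active = inhibition above 50%, about 3 SD of the validation set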;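 note: antibody binding induced by the VLA-4 ligand LDV present at three times its Kd; 0% = LDV ligand with antibody and no compound and 100% = antibody without LDV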). Conditions: HUTS-21 LIBS mAb binding, at 6.7 µM, stronger effect = higher value, binding induced by LDV ligand.
The nature of assay [8]: superoxide lowering in aged yeast cells, pilot screen, validation compound set (AID 2706;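 active = superoxide response below 65% of plate, a cut near 3 SD across the whole screen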;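 note: yeast exposed to compound for one week at 30 degrees C before staining; 100% = mean of all compound wells on the same plate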). Conditions: S. cerevisiae aging, superoxide DHE fluorescence; at 10 µM; stronger effect = lower value.
The target in assay [9] is Beta-adrenergic receptor kinase 1 (Homo sapiens) (UniProt P25098). Description: GRK2 binders displacing RNA aptamer, biochemical, validation, human GRK2, bead flow cytometry (AID 488806). The conditions noted are these: bead-bound GRK2, FAM-aptamer displacement, at 10 µM, stronger effect = higher value.
For assay [10], the target named is Beta-2 adrenergic receptor (Homo sapiens) (UniProt P07550). The assay is described as follows: beta2AR agonists driving receptor internalization, pilot screen, cell-based, FAP fluorogen, flow cytometry, validation set (AID 504459;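 active = percent response above 42, roughly 3 SD of non-fluorescent test compounds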;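 note: agonist-driven loss of surface beta2AR via internalization measured by FAP dye flow cytometry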). Conditions: Am2.2-beta2AR cells, FAP surface receptor flow cytometry; at 10 µM; stronger effect = higher value.
For assay [11], the target named is AP-2 complex subunit beta (Homo sapiens) (UniProt P63010). The assay is described as follows: inhibitors of arrestin peptide binding to AP2, pilot screen, biochemical, validation set, GST-AP2 beads, flow cytometry (AID 504541;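 active = inhibition above 54%, about 3 SD of non-fluorescent compounds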;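 note: AP2 carries R879A mutation and is captured from E. coli lysate; bead-bound FITC arrestin peptide fluorescence measuring arrestin peptide binding to AP2; 0% = DMSO wells and 100% = excess unlabeled arrestin peptide control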). The conditions noted are these: FITC arrestin peptide, at 10 µM, stronger effect = higher value, AP2 beta2 appendage fragment, R879A mutant.
Assay [12] in a line: yeast V-ATPase proton transport modulators, S. cerevisiae, pHLuorin, HTS validation (AID 504600; in the data active = response above about 15%;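 note: plate controls were DMSO for no effect and reference compound for full effect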). Conditions: S. cerevisiae pHLuorin cytosolic pH, at 10 µM, stronger effect = higher value.
In assay [13] the test system is anti-desmoglein-3 scFv antibody binding to human DSG3. Description: inhibitors of anti-DSG3 scFv binding to DSG3, pilot screen, biochemical, validation compound set, bead-based, flow cytometry (AID 588368;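 active = binding below the plate cutoff, the plate median minus 3 SD, with a reading above zero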;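 note: signal is the median channel fluorescence of bead-bound GFP antibody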). Conditions: Protein G beads, DSG3-Fc, scFv-GFP binding, at 10 µM, stronger effect = lower value.
Assay [14] is described as follows: inhibitors of fungal efflux pumps CDR1, CDR2, MDR1, pilot screen, validation compound set, multiplex, phenotypic (AID 588506;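 active = efflux inhibition above 0.42, the validation set average plus 4 SD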;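 note: Nile Red retained in cells so higher fluorescence means more efflux inhibition; 0 = negative control wells and 1 = enniatin B 25 µM full block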). The conditions noted are these: S. cerevisiae pump-expressing triplex, Nile Red efflux flow cytometry; at 10 µM; stronger effect = higher value; the pumps come from Candida albicans.
In assay [15] the target is ATP-binding cassette sub-family B member 6 (Homo sapiens) (UniProt Q9NP58). The assay is described as follows: ABCB6 transporter inhibitors, pilot screen, K562-ABCB6 cells, flow cytometry, validation set (AID 588550;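 active = inhibition above the screen-wide mean plus 3 SD, about 51%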;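 note: 0% = DMSO wells and 100% = benzethonium chloride 70 µM positive control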). The conditions noted are these: K562-ABCB6 porphyrin accumulation, 1 h, at 10 µM, stronger effect = higher value.
Assay [16] in a line: promoters of myeloid differentiation in arrested cells, primary screen, cell-based, GFP/MAC1 double positive, flow cytometry, validation set (AID 588685;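 active = differentiation response of at least 50%, scaled between solvent and reference control, from cells with both markers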;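 note: compound exposure lasts four days before antibody staining and flow analysis; 0% = DMSO wells and 100% = 5 µM fulvestrant positive control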). Conditions: ER-HoxA9 marrow cells, stronger effect = higher value, normalized: vehicle 0, fulvestrant 100.

Results filed as inconclusive are left out. The source made the active and inactive calls.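 Rule for the calls, unless noted: active = aptamer binding inhibition above 30%, about 3 SD of noise from non-fluorescent compounds; inactive = inhibition at or below 30%.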

ATP-binding cassette sub-family B member 6 (Homo sapiens), sequence (Q9NP58 whole entry, looked up): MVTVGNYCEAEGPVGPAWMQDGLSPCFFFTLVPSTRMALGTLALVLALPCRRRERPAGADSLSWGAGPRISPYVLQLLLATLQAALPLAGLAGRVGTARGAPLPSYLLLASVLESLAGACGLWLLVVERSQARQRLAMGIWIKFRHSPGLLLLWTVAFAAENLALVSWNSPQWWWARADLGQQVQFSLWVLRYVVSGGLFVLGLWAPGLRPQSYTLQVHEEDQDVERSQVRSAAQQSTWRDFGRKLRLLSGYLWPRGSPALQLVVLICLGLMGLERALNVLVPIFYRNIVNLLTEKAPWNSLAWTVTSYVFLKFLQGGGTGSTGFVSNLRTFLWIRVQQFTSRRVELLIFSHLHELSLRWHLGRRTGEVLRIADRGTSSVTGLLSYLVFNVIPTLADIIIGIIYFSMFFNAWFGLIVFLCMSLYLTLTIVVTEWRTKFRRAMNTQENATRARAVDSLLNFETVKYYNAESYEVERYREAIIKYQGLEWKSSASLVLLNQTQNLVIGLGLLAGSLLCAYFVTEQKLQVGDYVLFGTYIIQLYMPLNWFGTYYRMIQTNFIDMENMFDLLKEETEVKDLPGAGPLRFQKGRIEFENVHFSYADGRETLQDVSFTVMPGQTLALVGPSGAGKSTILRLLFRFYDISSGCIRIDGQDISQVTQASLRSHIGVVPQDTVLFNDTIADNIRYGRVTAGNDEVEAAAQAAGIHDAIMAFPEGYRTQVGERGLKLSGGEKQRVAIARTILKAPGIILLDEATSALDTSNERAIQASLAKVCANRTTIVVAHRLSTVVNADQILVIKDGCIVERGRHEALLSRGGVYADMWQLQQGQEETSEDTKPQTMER
Integrin beta-1 (Homo sapiens) + Integrin alpha-4 (Homo sapiens), sequence (P05556 whole entry, looked up): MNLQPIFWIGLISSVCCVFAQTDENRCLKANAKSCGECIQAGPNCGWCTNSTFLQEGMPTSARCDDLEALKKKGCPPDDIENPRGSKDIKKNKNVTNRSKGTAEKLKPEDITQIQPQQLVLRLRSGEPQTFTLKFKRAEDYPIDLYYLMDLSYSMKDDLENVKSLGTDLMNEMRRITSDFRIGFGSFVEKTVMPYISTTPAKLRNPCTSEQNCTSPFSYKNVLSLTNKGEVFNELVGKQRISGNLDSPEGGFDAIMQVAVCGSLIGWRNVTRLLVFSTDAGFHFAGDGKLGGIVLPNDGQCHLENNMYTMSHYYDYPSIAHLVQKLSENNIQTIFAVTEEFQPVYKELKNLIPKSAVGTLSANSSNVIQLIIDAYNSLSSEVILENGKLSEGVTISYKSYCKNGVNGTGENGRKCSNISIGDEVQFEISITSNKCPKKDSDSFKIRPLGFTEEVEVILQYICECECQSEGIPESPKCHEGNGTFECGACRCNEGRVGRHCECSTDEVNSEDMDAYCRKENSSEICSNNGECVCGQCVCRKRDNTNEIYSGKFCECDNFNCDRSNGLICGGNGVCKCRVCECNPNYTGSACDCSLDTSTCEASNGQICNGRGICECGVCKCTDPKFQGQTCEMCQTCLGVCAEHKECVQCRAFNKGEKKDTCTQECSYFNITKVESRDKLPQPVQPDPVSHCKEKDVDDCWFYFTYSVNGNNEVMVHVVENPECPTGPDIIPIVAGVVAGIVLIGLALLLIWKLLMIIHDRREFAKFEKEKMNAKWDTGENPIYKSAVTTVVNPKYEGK
Integrin beta-1 (Homo sapiens) + Integrin alpha-4 (Homo sapiens), sequence (P13612 whole entry, looked up): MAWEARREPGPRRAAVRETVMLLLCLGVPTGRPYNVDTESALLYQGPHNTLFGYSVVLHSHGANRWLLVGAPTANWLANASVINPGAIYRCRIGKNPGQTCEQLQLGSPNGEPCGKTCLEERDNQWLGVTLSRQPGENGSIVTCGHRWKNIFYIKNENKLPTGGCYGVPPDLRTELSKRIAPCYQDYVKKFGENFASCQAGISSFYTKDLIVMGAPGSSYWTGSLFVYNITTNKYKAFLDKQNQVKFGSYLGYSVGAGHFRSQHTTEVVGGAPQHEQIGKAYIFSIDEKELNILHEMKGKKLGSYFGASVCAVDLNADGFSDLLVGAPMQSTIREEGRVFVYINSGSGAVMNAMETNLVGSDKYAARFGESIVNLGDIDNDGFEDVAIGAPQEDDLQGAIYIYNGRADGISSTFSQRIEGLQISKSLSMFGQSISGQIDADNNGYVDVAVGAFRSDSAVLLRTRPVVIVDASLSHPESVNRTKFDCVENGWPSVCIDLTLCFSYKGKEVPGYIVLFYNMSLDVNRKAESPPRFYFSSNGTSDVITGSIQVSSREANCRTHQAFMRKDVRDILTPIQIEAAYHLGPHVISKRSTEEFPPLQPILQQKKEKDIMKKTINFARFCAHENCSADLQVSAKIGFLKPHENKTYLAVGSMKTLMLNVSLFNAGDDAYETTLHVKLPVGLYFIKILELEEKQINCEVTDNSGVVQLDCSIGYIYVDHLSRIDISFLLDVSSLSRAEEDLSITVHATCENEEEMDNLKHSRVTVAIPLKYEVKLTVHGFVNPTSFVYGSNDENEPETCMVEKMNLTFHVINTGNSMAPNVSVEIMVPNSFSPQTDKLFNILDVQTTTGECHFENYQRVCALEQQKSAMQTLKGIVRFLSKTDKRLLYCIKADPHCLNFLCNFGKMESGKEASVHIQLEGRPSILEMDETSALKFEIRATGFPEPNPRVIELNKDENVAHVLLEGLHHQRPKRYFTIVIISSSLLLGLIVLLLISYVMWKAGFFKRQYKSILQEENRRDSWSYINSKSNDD
Beta-adrenergic receptor kinase 1 (Homo sapiens), sequence (P25098 whole entry, looked up): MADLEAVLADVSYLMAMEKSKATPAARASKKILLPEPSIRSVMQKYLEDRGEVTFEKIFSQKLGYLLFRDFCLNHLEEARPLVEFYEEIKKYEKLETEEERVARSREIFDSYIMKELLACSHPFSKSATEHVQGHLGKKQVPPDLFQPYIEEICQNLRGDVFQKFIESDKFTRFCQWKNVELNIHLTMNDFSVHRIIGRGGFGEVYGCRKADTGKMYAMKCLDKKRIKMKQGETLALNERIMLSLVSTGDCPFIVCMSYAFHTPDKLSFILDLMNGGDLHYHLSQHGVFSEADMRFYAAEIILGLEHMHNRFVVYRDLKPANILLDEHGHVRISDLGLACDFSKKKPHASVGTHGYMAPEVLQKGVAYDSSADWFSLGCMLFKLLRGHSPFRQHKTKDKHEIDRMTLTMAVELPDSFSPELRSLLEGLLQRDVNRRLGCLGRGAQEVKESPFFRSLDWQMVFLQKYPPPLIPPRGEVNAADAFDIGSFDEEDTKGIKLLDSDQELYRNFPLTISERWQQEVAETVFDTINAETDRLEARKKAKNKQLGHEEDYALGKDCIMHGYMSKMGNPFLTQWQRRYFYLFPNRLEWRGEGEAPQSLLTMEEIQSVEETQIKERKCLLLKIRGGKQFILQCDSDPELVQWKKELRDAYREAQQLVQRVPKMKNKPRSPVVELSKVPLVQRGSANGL
Beta-2 adrenergic receptor (Homo sapiens), sequence (P07550 whole entry, looked up): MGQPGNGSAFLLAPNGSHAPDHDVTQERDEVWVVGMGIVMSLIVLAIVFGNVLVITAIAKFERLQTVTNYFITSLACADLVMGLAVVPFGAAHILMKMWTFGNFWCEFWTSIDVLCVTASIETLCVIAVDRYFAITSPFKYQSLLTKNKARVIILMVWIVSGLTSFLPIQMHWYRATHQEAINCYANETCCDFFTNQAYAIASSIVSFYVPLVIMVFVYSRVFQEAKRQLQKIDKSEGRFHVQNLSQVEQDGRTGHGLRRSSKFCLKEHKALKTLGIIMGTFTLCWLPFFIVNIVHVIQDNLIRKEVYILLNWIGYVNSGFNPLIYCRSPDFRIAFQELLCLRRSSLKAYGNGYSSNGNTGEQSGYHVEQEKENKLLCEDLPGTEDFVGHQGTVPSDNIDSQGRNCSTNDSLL
AP-2 complex subunit beta (Homo sapiens), sequence (P63010 whole entry, looked up, the tested form may be a part, one chain of several): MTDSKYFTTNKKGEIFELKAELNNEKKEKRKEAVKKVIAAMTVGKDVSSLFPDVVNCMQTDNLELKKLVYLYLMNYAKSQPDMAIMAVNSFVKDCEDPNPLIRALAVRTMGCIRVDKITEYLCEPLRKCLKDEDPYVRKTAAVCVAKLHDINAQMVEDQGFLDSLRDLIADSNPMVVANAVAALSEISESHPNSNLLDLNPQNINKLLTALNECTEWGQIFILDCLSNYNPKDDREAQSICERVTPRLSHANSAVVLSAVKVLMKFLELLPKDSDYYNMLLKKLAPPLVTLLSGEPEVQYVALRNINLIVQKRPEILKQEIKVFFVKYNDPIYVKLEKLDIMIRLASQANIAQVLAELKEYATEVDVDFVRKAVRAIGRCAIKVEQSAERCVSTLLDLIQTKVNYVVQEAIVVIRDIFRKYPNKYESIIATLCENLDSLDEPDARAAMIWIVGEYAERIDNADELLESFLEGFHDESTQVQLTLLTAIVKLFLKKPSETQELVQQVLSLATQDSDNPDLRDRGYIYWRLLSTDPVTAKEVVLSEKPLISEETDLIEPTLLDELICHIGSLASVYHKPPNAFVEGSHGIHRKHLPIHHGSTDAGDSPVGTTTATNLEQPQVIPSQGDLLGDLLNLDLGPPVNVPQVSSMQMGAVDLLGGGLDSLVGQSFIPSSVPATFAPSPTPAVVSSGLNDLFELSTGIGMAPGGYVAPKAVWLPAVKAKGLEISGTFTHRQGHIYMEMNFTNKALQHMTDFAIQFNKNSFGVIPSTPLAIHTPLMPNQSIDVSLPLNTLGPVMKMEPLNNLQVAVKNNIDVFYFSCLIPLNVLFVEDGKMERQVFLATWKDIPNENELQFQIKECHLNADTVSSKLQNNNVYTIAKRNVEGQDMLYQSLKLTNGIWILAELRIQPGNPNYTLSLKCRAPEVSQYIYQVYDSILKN

By inhibition is commonly meant the drop in the measured response relative to a control, in per cent. With `CC(C)(C)C(=O)NCCCNc1ccc([N+](=O)[O-])cc1`, the percent of DMSO control GFP in assay [1] was 103% (inactive). In addition, the GFP response vs DMSO in [2] was 123% (inactive); in assay [4], 95.2% (inactive). Also, the percent response of DMSO control in assay [3] was 93.9% (inactive). The GFP response, % of DMSO in [5] was 104% (inactive). The same compound registered a double positive events in [6] of 67.3%. Further, the vesicle binding response in assay [6] is 295% (inactive). Also, the results for the inhibition in [7], in [11] and in [15] were 5.49% (inactive), 22% (inactive) and 15% (inactive), respectively. Besides, the superoxide response (% of plate) in assay [8] was 86% (inactive). Further, the aptamer binding inhibition in assay [9] was -1% (inactive). Moreover, the response in assay [10] is -6.07% (inactive); in [12], 1.78% (inactive). In addition, the binding (% of control) in assay [13] was 110% (inactive). Moreover, the efflux inhibition (fraction of control) in [14] was -0.06 (inactive). Further, the differentiation response in assay [16] was 12.3% (inactive).
For `C=CCNC(=O)c1ccc(-c2cccc([N+](=O)[O-])c2)o1`, the percent of DMSO control GFP in [1] is 98.8% (inactive). Besides, the GFP response vs DMSO was 101% (inactive) in assay [2] and 107% (inactive) in assay [4]. In addition, the percent response of DMSO control in assay [3] was 91.7% (inactive). Also, the GFP response, % of DMSO in assay [5] is 95.1% (inactive). The compound further showed a double positive events in assay [6] of 52.6%. Besides, in assay [6], the vesicle binding response is 773% (inactive). Also, the inhibition in assay [7] is 6.85% (inactive); in [11], -25% (inactive); in assay [15], 4% (inactive). For the same compound, the superoxide response (% of plate) in assay [8] was 101% (inactive). The aptamer binding inhibition in assay [9] is 3% (inactive). The response in [10] is 9.11% (inactive); in assay [12], -0.55% (inactive). The binding (% of control) in [13] is 101% (inactive). For the same compound, the efflux inhibition (fraction of control) in [14] is -0.34 (inactive). For the same compound, the differentiation response in [16] is 6.49% (inactive).
In the case of `COc1c(C=O)c(CCN(C)C(=O)c2ccc(F)cc2)cc2c1OCO2`, in assay [1], the percent of DMSO control GFP is 103% (inactive). For the same compound, the GFP response vs DMSO in assay [2] and in assay [4] was 104% (inactive) throughout. Also, the percent response of DMSO control in assay [3] was 100% (inactive). Moreover, the GFP response, % of DMSO in assay [5] is 106% (inactive). In assay [6], this compound showed a double positive events of 59.6%. Moreover, the vesicle binding response in assay [6] is 171% (inactive). Further, the inhibition in [7] is 3.14% (inactive); in assay [11] it was 10.3% (inactive); in assay [15], -2% (inactive). Also, the superoxide response (% of plate) in assay [8] is 115% (inactive). Also, the aptamer binding inhibition in assay [9] was 4% (inactive). For the same compound, the response in assay [10] was -22.5% (inactive); in [12], 2.09% (inactive). Further, the binding (% of control) in assay [13] is 109% (inactive). Moreover, the efflux inhibition (fraction of control) in assay [14] was -0.17 (inactive). In addition, the differentiation response in assay [16] was 19.6% (inactive).
On to `COc1ccc(C(=O)O)cc1F`, for which the percent of DMSO control GFP in assay [1] is 104% (inactive). Further, the GFP response vs DMSO was 107% (inactive) in assay [2] and 94.8% (inactive) in assay [4]. For the same compound, the percent response of DMSO control in assay [3] was 107% (inactive). For the same compound, the GFP response, % of DMSO in [5] was 103% (inactive). This compound yielded a double positive events in [6] of 65.5%. Besides, the vesicle binding response in [6] was 151% (inactive). Besides, the inhibition in [7] was -1.09% (inactive); in [11], 15.5% (inactive); in [15] it was -3% (inactive). For the same compound, in [8], the superoxide response (% of plate) is 105% (inactive). Moreover, the aptamer binding inhibition in assay [9] is 3% (inactive). The response was 3.73% (inactive) in assay [10] and -13.5% (inactive) in assay [12]. In assay [13], the binding (% of control) was 102% (inactive). Moreover, the efflux inhibition (fraction of control) in assay [14] was -0.09 (inactive). The differentiation response in assay [16] is -8.96% (inactive).
On to `COc1ccc(C(=O)Nc2ccccc2C(=O)NC(Cc2c[nH]c3ccccc23)C(=O)O)cc1` (stereo not given), for which, in assay [1], the percent of DMSO control GFP was 101% (inactive). Also, the GFP response vs DMSO was 107% (inactive) in [2] and 92.7% (inactive) in assay [4]. Moreover, the percent response of DMSO control in assay [3] was 95.4% (inactive). In [5], the GFP response, % of DMSO is 95.4% (inactive). This compound also yielded a double positive events in assay [6] of 64.5%. The vesicle binding response in assay [6] is 174% (inactive). For the same compound, the results for the inhibition in assay [7], in assay [11] and in assay [15] were -28.5% (inactive), 51.3% (inactive) and -16% (inactive), respectively. The superoxide response (% of plate) in assay [8] is 107% (inactive). Also, the aptamer binding inhibition in [9] is 3% (inactive). The response in assay [10] was 10.6% (inactive); in assay [12] it was -3% (inactive). Moreover, in [13], the binding (% of control) is 99.8% (inactive). Further, in [14], the efflux inhibition (fraction of control) is 0.33 (inactive). The differentiation response in assay [16] was 22.7% (inactive).
